Laboratory results published in PubChem BioAssay (EPA / NIEHS).
Records with an inconclusive call do not appear. Calls of active or inactive are those of the source. Rule for the calls: active = hit-call score of the fitted dose curve at least 0.9, where 1 is the maximum; inconclusive = response in the unintended direction; inactive = score below 0.9.

Experiment: ACEA_ER_AUC_viability: ACEA Biosciences xCELLigence Real-Time Cell Analysis on Estrogen Receptor Agonism for Viability (AID 2283782);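 note: continuous compound exposure with impedance area under curve over 80 h; hit means loss of impedance signal meaning reduced cell growth or viability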
Description: ACEA_ER is a cell-based, single-readout assay that uses T47D, a human breast cell line, with measurements taken at 80 hours after chemical dosing in a 96-well plate, although TO2 (mc0.srcf) used a 384-well plate. Differences in plate size can be ignored given data normalization.ACEA_ER_AUC_viability is one of two assay component(s) measured or calculated from the ACEA_ER assay. It is designed to make measurements of real-time cell-growth kinetics, a form of growth reporter, as detected with electrical impedance signals by Real-Time Cell Electrode Sensor (RT-CES) technology.Data from the assay component ACEA_ER_AUC_viability was analyzed in the positive analysis fitting direction relative to DMSO as the negative control and baseline of activity. Using a type of growth reporter, loss-of-signal activity can be used to understand changes in the viability. Furthermore, this assay endpoint can be referred to as a secondary readout, because this assay has produced multiple assay endpoints where this one serves a viability function. To generalize the intended target to other relatable targets, this assay endpoint is annotated to the cell cycle intended target family, where the subfamily is cytotoxicity.
The xCELLigence system Multi-E-Plate stations were used to measure the time-dependent response to chemicals. Each compound was tested in an eight-point, 1:4 serial dilution series starting at a maximum final concentration of 100 uM. A maximum starting concentration of 0.5% DMSO was present in the 100 uM chemical samples and was diluted along with the test article dilution series. The screen was performed in biological duplicate using two separate, 96-well, E-Plates 96 for each dilution series (n = 2). Positive controls (MG132 and E2) and a negative control (assay media) were tested in quadruplicate on each testing plate. Then, 0.5% and 0.125% DMSO were tested in duplicates in each plate to serve as solvent controls for the 2 highest concentrations of testing compounds: 100 uM and 25 uM. Reference compounds were tested with 8 concentrations with 1:5 serial dilutions. All screening was carried out by ACEA Biosciences, Inc. (San Diego, CA). T-47D cells purchased from ATCC were maintained in RPMI1640 media supplemented with 10% characterized fetal bovine serum (FBS). Before screening, T-47D cells were preconditioned in assay medium: phenol red-free RPMI1640 supplemented with 10% charcoal-stripped FBS. Cells were then detached and seeded in E-Plates 96 in assay medium. After overnight monitoring of growth once every hour, compounds were added to […] cells and remained in the medium until the end of the experiment. Cellular responses were then recorded once every 5 min for the first 5 h, and once every hour for an additional 100 h.
For `CCOC(=O)C(=O)OCC`, the outcome was “inactive”. For `CCOC(=O)C=Cc1ccccc1`, the outcome was “inactive”. For `C=COCC1CCC(COC=C)CC1` (stereo not given), the outcome was “inactive”. In the case of `CC(=N[Si](C)(C)C)O[Si](C)(C)C`, the outcome is reported as “inactive”. With `CC(CCO)CC(C)(C)C` (stereo not given) the outcome was “inactive”. For `CC(=O)c1ccc(C)cc1`, the outcome was “inactive”. In the case of `CCCCN(CCCC)CCCCCCN(CCCC)CCCC`, the outcome is reported as “inactive”. For `O=S1(=O)CC(Cl)(Cl)C(Cl)(Cl)C1`, the AC50 was 1.42 µM (active). In the case of `COc1ccc(C(C)=O)cc1`, the outcome is reported as “inactive”. In the case of `CCCCCCCCSCc1cc(C)c(O)c(CSCCCCCCCC)c1`, the outcome is reported as “inactive”. With `O=C(O)c1cc(C(=O)O)c(C(=O)O)cc1C(=O)O` the outcome was “inactive”. In the case of `Cc1ccc(C(C)(C)O)cc1`, the outcome is reported as “inactive”. For `CCCCOCC(C)OCC(C)O` (stereo not given), the outcome was “inactive”. For `CC(O)COCC(C)O` (stereo not given), the outcome was “inactive”. For `CC(C)(O)C(=O)c1ccc(OCCO)cc1`, the outcome was “inactive”. With `CCOC(=O)CC(C)C` the outcome was “inactive”. In the case of `c1ccc(Sc2ccccc2)cc1`, the AC50 is reported as 83.4 µM (active). In the case of `C=CCS(=O)(=O)O`, the outcome is reported as “inactive”. In the case of `O=C(C=Cc1ccccc1)OCCCc1ccccc1`, the AC50 is reported as 60 µM (active). For `CC/C=C\CCCCO`, the AC50 was 50 µM (active). With `C[Si]1(C)N[Si](C)(C)N[Si](C)(C)N1` the outcome was “inactive”. For `O=C1CCC(=O)N1`, the AC50 was 50 µM (active). For `O=C(O)c1ccco1`, the AC50 was 50 µM (active). For `CCOC(=O)CCCCCCCCC(=O)OCC`, the outcome was “inactive”. For `C=CCOCC(O)CO` (stereo not given), the outcome was “inactive”. In the case of `CC(=O)CC(C)(C)C1CCCCC1`, the outcome is reported as “inactive”. For `C=C/C(C)=C/C/C=C(\C)CCC=C(C)C`, the AC50 was 89.9 µM (active). With `c1ccc(OCCOc2ccccc2)cc1` the outcome was “inactive”. With `c1ccc2scnc2c1` the outcome was “inactive”. For `CCCOC(=O)CC`, the outcome was “inactive”. For `CCOc1ccc(NC(C)=O)cc1`, the outcome was “inactive”. With `CC(C)C(=O)c1ccccc1` the outcome was “inactive”. In the case of `CCCCCCOc1ccc(O)cc1`, the AC50 is reported as 67.3 µM (active). With `OC[C@@H](O)[C@H](O)[C@@H](O)[C@@H](O)CO` the outcome was “inactive”. For `CC/C=C\CCCCCCCCCCOC(C)=O`, the outcome was “inactive”. With `CC/C(=C(\c1ccccc1)c1ccc(OCCN(C)C)cc1)c1ccccc1` the AC50 was 17.7 µM (active) [middle of 5 runs]. With `CC(=O)OC(C)(C)C1CC=C(C)CC1` (stereo not given) the AC50 was 79 µM (active). In the case of `CCCC1CCC(=O)CC1`, the outcome is reported as “inactive”. For `CCCCCC1CCC(=O)O1` (stereo not given), the outcome was “inactive”. For `O=C(Nc1cccc(Cl)c1)OCC#CCCl`, the AC50 was 56.3 µM (active).
